# Reference: PubChem BioAssay (Tox21)
# Values joined by “and” are separate entries in the source; they are usually repeats but may differ in a detail not shown here. Identical values can stand only once. Inconclusive results are not listed. Where a call stands in place of a potency, no number is given. The source holds several records for some structures; these can differ, active in one and inactive in another. Active and inactive are the calls of the source. Unless noted, calls follow the shape of the dose curve; as a rule, active = well fitted curve in the direction sought with a large enough effect in the repeat runs; inconclusive = weak or mixed curves; inactive = no such curve, though single readings can be large; an effect the other way counts as inactive or inconclusive.
# Assays:
# [1] = biological target: Acetylcholinesterase (Homo sapiens) (UniProt P22303); test: Acetylcholinesterase (AChE) small molecule antagonists: enzyme-based qHTS assay with human liver microsomes (AID 1347399; calls by dose curve; also: nearly all actives have a fitted effect of over 60% in size; also: potency is read from the fitted curve at half-maximal effect); conditions: Potency: qHTS inhibition; outcome: qHTS inhibition
# Summary of the method: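 Recombinant human AChE (50 mU/mL in the enzyme mix) and human liver microsomes (0.25 mg/mL final) were preincubated with compound and NADPH (0.25 mg/mL final) for 30 min at 37 C. Acetylthiocholine/DTNB was then added; thiocholine was read colorimetrically after 10 min at room temperature.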
# [2] = biological target: Cytochrome P450 2C19 (Homo sapiens) (UniProt P33261); test: Cytochrome P450 Family 2 Subfamily C Member 19 (CYP2C19) small molecule antagonists: luciferase reporter qHTS assay (AID 1671197); also: nearly all actives have a fitted effect of over 65% in size; also: potency is read from the fitted curve at half-maximal effect; as to activity change, negative = inhibition: series mostly up to about 120 µM
# Summary of the method: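 P450-Glo CYP2C19 system: enzyme-substrate mix with compound 10 min at room temperature, then NADPH regeneration solution, 1 h at 37C. Proluciferin-to-luciferin conversion detected by luminescence after 20 min with detection reagent; ketoconazole as positive control.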
# [3] = biological target: Cytochrome P450 2C9 (Homo sapiens) (UniProt P11712); test: Cytochrome P450 Family 2 Subfamily C Member 9 (CYP2C9) small molecule antagonists: luciferase reporter qHTS assay (AID 1671198); also: nearly all actives have a fitted effect of over 50% in size; also: potency is read from the fitted curve at half-maximal effect; as to activity change, negative = inhibition: series mostly up to about 120 µM
# Summary of the method: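 Enzyme-substrate mix preincubated with compound 10 min at room temperature; reaction started with NADPH regeneration solution, 1 h 37C. Luminescent luciferin product read after 20 min detection reagent.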
# [4] = biological target: Cytochrome P450 1A2 (Homo sapiens) (UniProt P05177); test: Cytochrome P450 Family 1 Subfamily A Member 2 (CYP1A2) small molecule antagonists: luciferase reporter qHTS assay (AID 1671199); also: nearly all actives have a fitted effect of over 50% in size; also: potency is read from the fitted curve at half-maximal effect; as to activity change, negative = inhibition: series mostly up to about 120 µM
# Summary of the method: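 Steps: enzyme-substrate mix dispensed; test compounds and furafylline control pinned in; 10 min room temperature; NADPH regeneration solution added, 1 h; reaction stopped with luciferin detection reagent; luminescence read after 20 min.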
# [5] = biological target: Cytochrome P450 3A4 (Homo sapiens) (UniProt P08684); test: Cytochrome P450 Family 3 Subfamily A Member 4 (CYP3A4) small molecule antagonists: luciferase reporter qHTS assay (AID 1671201); also: nearly all actives have a fitted effect of over 50% in size; also: potency is read from the fitted curve at half-maximal effect; as to activity change, negative = inhibition: series mostly up to about 120 µM
# Summary of the method: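 Setup: enzyme-substrate mix, compound pin transfer, 10 min RT. Reaction: NADPH regeneration solution, 1 h RT. Readout: detection reagent stops turnover, luminescence measured after 20 min, expressed in relative luminescence units.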
# [6] = biological target: Voltage-gated inwardly rectifying potassium channel KCNH2 (Homo sapiens) (UniProt Q12809); test: Human Ether-a-go-go-Related Gene (hERG) channel small molecule antagonists: fluorescence cell-based qHTS assay (AID 1671200);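 also: hERG-expressing U2OS cells given a thallium stimulus after FluxOR II dye loading; series mostly up to about 77 µM; nearly all actives have a fitted effect of over 50% in size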
# Summary of the method: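 Measured: Tl+ flux via fluorescence (480/540 nm) in hERG-expressing U2OS cells after 1 h dye loading at room temperature.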
# [7] = biological target: Cytochrome P450 2D6 (Homo sapiens) (UniProt P10635); test: Cytochrome P450 Family 2 Subfamily D Member 6 (CYP2D6) small molecule antagonists: luciferase reporter qHTS assay (AID 1671196)
# Summary of the method: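 Test chemicals meet CYP2D6 plus proluciferin substrate (10 min, RT); NADPH regenerating solution then drives turnover for 1 h. Detection reagent halts the reaction; luminescence measured after 20 min.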
# Chain of Cytochrome P450 3A4 (Homo sapiens) (P08684 whole entry, looked up): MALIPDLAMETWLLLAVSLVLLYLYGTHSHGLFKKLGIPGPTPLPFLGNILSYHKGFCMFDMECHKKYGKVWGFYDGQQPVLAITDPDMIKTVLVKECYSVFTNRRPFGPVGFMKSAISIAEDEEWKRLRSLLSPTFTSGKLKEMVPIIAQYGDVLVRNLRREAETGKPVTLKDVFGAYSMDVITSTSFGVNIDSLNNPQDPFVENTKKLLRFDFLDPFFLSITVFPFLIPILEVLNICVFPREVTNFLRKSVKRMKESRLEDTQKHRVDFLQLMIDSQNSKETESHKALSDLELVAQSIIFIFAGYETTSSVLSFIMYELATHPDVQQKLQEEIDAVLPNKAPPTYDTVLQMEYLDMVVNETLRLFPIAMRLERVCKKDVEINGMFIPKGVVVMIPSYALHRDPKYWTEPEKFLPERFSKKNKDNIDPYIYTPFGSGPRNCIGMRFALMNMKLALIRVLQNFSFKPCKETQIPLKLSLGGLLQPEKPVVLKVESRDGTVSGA
# Chain of Acetylcholinesterase (Homo sapiens) (P22303 whole entry, looked up): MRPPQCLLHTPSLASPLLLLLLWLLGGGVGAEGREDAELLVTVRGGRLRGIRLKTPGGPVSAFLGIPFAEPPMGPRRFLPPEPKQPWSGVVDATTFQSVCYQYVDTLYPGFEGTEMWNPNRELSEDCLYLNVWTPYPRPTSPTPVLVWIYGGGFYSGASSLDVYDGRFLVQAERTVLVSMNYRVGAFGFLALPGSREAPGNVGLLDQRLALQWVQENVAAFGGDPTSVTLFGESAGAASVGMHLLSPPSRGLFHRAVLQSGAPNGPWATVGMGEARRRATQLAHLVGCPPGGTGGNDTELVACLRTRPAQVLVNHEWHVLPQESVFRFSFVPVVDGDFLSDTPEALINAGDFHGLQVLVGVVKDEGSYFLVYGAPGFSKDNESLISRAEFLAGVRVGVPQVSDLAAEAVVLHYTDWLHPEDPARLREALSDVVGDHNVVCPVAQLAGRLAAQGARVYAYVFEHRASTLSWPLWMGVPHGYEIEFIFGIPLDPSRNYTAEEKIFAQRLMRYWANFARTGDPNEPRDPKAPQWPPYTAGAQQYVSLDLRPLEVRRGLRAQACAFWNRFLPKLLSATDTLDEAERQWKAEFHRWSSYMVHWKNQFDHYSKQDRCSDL
# Chain of Cytochrome P450 1A2 (Homo sapiens) (P05177 whole entry, looked up): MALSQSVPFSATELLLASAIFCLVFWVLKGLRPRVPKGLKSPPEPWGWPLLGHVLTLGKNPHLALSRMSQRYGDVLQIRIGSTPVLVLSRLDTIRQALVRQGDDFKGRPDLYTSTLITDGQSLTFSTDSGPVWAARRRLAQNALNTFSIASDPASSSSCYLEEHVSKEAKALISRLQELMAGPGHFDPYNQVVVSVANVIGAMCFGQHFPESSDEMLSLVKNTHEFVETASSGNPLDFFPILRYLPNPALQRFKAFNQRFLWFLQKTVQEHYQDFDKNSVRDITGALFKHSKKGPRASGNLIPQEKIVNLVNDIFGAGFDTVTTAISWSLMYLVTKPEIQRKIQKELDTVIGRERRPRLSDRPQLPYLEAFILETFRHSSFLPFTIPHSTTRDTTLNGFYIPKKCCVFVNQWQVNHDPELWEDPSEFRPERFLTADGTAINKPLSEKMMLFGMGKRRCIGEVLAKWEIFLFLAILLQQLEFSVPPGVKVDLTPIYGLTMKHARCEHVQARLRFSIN
# Chain of Cytochrome P450 2C19 (Homo sapiens) (P33261 whole entry, looked up): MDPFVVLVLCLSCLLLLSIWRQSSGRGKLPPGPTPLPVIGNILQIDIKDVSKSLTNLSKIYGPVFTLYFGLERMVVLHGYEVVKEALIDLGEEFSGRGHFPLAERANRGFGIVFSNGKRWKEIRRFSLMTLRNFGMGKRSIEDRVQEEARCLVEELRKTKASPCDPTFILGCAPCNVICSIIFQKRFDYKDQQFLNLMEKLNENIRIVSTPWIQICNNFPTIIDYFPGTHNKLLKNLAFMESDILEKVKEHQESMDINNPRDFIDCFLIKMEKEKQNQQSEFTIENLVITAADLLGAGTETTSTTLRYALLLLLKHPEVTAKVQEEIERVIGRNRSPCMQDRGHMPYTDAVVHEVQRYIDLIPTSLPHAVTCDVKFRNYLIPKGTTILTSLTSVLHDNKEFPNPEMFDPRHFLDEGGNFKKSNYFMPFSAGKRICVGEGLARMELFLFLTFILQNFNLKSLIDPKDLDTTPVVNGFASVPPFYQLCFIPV
# Chain of Cytochrome P450 2C9 (Homo sapiens) (P11712 whole entry, looked up): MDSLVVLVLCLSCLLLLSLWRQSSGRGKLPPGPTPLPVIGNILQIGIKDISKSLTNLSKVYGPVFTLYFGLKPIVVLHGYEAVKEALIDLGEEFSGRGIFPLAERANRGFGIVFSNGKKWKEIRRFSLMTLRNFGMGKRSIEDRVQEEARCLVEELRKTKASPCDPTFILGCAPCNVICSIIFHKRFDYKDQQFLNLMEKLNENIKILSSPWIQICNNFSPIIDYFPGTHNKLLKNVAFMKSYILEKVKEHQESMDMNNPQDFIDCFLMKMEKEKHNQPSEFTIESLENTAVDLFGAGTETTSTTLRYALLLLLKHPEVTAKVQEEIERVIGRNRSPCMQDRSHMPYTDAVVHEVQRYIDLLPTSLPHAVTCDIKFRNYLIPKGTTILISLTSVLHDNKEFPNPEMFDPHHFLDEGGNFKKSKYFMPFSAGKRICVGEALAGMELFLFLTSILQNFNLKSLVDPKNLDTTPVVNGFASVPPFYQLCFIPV
# Chain of Cytochrome P450 2D6 (Homo sapiens) (P10635 whole entry, looked up): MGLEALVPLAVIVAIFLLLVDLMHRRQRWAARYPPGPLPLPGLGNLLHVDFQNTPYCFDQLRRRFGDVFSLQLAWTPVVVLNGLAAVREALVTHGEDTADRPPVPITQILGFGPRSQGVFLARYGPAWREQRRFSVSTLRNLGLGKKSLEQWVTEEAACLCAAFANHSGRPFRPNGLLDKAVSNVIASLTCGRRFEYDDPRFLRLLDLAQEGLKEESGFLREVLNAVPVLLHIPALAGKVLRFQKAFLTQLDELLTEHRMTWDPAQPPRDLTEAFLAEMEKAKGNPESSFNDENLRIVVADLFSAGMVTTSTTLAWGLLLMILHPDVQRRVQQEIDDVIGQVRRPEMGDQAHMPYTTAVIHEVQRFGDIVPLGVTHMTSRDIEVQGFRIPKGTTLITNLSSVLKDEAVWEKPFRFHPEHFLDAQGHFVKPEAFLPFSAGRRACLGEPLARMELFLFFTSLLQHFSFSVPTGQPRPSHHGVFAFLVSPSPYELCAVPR
# Chain of Voltage-gated inwardly rectifying potassium channel KCNH2 (Homo sapiens) (Q12809 whole entry, looked up): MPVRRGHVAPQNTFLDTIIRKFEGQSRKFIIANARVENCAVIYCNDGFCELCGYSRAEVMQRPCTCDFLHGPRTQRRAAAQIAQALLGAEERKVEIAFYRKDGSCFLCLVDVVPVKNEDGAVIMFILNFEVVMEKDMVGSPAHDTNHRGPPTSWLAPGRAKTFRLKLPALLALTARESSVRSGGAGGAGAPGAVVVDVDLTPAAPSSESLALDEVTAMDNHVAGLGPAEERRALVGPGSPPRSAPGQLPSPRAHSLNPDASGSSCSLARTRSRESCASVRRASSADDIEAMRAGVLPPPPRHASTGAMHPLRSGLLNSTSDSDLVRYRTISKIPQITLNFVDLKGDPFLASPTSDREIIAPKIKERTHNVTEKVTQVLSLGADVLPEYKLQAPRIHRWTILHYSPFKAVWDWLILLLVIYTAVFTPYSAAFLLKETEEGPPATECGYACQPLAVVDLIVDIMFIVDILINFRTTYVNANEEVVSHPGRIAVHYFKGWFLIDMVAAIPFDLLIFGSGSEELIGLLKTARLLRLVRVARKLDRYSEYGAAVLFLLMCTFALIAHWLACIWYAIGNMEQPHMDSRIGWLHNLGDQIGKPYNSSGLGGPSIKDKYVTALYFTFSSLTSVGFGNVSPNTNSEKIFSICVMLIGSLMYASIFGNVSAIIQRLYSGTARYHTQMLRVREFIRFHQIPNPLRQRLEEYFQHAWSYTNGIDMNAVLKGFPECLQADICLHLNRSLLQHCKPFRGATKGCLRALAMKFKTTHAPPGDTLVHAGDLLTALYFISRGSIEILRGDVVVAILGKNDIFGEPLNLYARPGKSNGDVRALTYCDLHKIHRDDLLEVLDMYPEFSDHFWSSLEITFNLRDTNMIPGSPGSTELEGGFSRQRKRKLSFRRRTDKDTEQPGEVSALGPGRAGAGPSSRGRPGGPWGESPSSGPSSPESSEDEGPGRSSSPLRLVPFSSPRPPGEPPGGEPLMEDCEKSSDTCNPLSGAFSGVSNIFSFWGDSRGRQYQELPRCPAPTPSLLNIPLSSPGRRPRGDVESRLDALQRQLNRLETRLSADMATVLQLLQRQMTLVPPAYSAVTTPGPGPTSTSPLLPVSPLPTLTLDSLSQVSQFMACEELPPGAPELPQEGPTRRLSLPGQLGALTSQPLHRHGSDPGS
smiles,measurement,setting,value
CC(C)c1ccc(OP(=O)(Oc2ccc(C(C)C)cc2)Oc2ccc(C(C)C)cc2)cc1,Potency,[1],inactive
same,Potency,[2],3.58 µM (active) and 3.56 µM (active) and 2.83 µM (active)
same,Potency,[3],2.26 µM (active) and 3.17 µM (active) and 2.83 µM (active)
same,Potency,[4],22.6 µM (active) and 15.9 µM (active) and 17.8 µM (active)
same,Potency,[5],inactive
C#C[C@]1(O)CC[C@H]2[C@@H]3CCC4=CC(=O)CCC4=C3C=C[C@@]21CC,Potency,[1],inactive
same,Potency,[2],2.45 µM (active)
same,Potency,[3],0.776 µM (active)
same,Potency,[4],inactive
same,Potency,[6],inactive
COc1cc(CC#N)cc(OC)c1OC,Potency,[1],inactive
same,Potency,[2],inactive
same,Potency,[3],inactive
same,Potency,[4],24.5 µM (active)
same,Potency,[6],inactive
same,Potency,[5],inactive
O=C=NC1CCCCC1,Potency,[1],inactive
same,Potency,[2],inactive
same,Potency,[3],inactive
same,Potency,[4],inactive
same,Potency,[6],inactive
same,Potency,[5],inactive
O=C(O)c1cc(Cl)ccc1Cl,Potency,[1],inactive
same,Potency,[2],79.3 µM (active)
same,Potency,[4],39.7 µM (active)
same,Potency,[6],inactive
same,Potency,[5],inactive
CCCN(CCC)C(=O)Cc1c(-c2ccc(Cl)cc2)nc2ccc(Cl)cn12,Potency,[1],inactive
same,Potency,[3],9.77 µM (active)
same,Potency,[4],16.2 µM (active)
C[CH2][Hg][S]c1ccccc1C(=O)O,Potency,[6],inactive
CC1(C)[C@H](C(=O)O[C@H](C#N)c2cccc(Oc3ccccc3)c2)[C@@H]1C=C(Br)Br,Potency,[7],inactive
same,Potency,[2],5.87 µM (active) and 7.1 µM (active)
same,Potency,[3],1.86 µM (active) and 3.99 µM (active)
same,Potency,[4],inactive
same,Potency,[5],inactive
CCC(C)Cl (stereo not drawn),Potency,[1],inactive
same,Potency,[2],inactive
same,Potency,[3],inactive
same,Potency,[6],inactive
N#CC(C#N)=Cc1ccc(O)c(O)c1,Potency,[1],inactive
same,Potency,[2],inactive
same,Potency,[3],17.4 µM (active)
same,Potency,[6],inactive
same,Potency,[5],inactive
COc1ccc(C(O)(c2cncnc2)C2CC2)cc1 (stereo not drawn),Potency,[1],inactive
same,Potency,[2],20 µM (active)
same,Potency,[3],63.3 µM (active)
same,Potency,[5],0.894 µM (active)
CCCCCCCCCCCCN=C(N)N,"activity change, negative = inhibition",[1],1.01% [at 4.07 µM] (inactive)
same,"activity change, negative = inhibition",[3],-14.6% [at 4.07 µM] (inactive)
same,Potency,[4],2.2 µM (active)
same,"activity change, negative = inhibition",[6],-4.13% [at 2.72 µM] (inactive)
same,"activity change, negative = inhibition",[5],2.59% [at 4.07 µM] (inactive)
CC(C)(C)OOC(C)(C)CCC(C)(C)OOC(C)(C)C,Potency,[1],inactive
same,Potency,[2],inactive
same,Potency,[4],inactive
same,Potency,[6],inactive
same,Potency,[5],inactive
C=CC(C)(CCC=C(C)C)OC(=O)c1ccccc1N (stereo not drawn),Potency,[6],inactive
Clc1ccc2ccccc2c1,Potency,[1],inactive
same,Potency,[2],inactive
same,Potency,[3],inactive
same,Potency,[6],inactive
same,Potency,[5],inactive
Cc1ccc(N)c(C)c1,Potency,[2],39.5 µM (active) and 7.12 µM (active)
same,Potency,[3],35.7 µM (active)
same,Potency,[4],11.1 µM (active) and 2.83 µM (active)
same,Potency,[5],40 µM (active)
Cc1nnc(-c2ccccc2)c(=O)n1N,Potency,[1],inactive
same,Potency,[2],inactive
same,Potency,[4],35.6 µM (active)
same,Potency,[6],inactive
same,Potency,[5],inactive
C=CCOCC1CO1 (stereo not drawn),Potency,[1],inactive
same,Potency,[2],inactive
same,Potency,[3],inactive
same,Potency,[6],inactive
same,Potency,[5],30.9 µM (active)
O=C(NCNC(=O)NC1C(=O)NC(=O)N1CO)NC1C(=O)NC(=O)N1CO (stereo not drawn),Potency,[6],inactive
Clc1ccc(Cl)c(Cl)c1,Potency,[6],inactive
CC(C)c1ccc(NC(=O)N(C)C)cc1,Potency,[1],inactive
same,Potency,[2],31.7 µM (active)
same,Potency,[4],15.9 µM (active)
same,Potency,[6],inactive
same,Potency,[5],inactive
NCCc1cc(O)c(O)cc1O,Potency,[1],inactive
same,Potency,[2],9.77 µM (active)
same,Potency,[4],inactive
same,Potency,[6],inactive
same,Potency,[5],inactive
CC(C)OC(=O)Cc1ccccc1,Potency,[1],inactive
same,Potency,[3],inactive
same,Potency,[4],35.9 µM (active)
same,Potency,[5],inactive
C[N+](C)(C)CC1CO1 (stereo not drawn),Potency,[1],inactive
same,Potency,[2],inactive
same,Potency,[3],inactive
same,Potency,[6],inactive
same,Potency,[5],inactive
O=C(O)CCCOc1ccc(Cl)cc1Cl,Potency,[6],inactive
CCC1CCC(=O)O1 (stereo not drawn),Potency,[1],inactive
same,Potency,[2],45.2 µM (active)
same,Potency,[3],inactive
same,Potency,[6],inactive
CN1C[C@H](C(=O)N[C@]2(C)O[C@@]3(O)[C@@H]4CCCN4C(=O)[C@H](Cc4ccccc4)N3C2=O)C=C2c3cccc4[nH]cc(c34)C[C@H]21,Potency,[1],inactive
same,Potency,[2],28.4 µM (active) and 18.6 µM (active)
same,Potency,[4],20.1 µM (active)
O=C(O)C(O)C(O)C(=O)O (stereo not drawn),Potency,[6],inactive
CCc1ccccc1N,Potency,[1],inactive
same,Potency,[2],89.4 µM (active)
same,Potency,[6],inactive
c1ccc2c(c1)-c1cccc3cccc-2c13,Potency,[6],inactive
O=C(O)c1cc(I)cc(I)c1I,Potency,[1],inactive
same,Potency,[3],13.6 µM (active)
same,Potency,[6],inactive
NP(N)(=O)NC(=O)c1ccc(F)cc1,Potency,[1],inactive
same,Potency,[3],inactive
same,Potency,[6],inactive
C[C@H]1O[C@H](OC2[C@@H](O)[C@@H](O)C(O)[C@H](O)[C@H]2O)[C@@H](N)C[C@@H]1N=C(N)C(=O)O (stereo partly drawn),Potency,[1],inactive
same,Potency,[2],inactive
same,Potency,[3],inactive
same,Potency,[6],inactive
same,Potency,[5],inactive
CC(O)CN1CCN(CC(=O)[O-])CCN(CC(=O)[O-])CCN(CC(=O)[O-])CC1.[Gd+3] (stereo not drawn),Potency,[1],inactive
same,Potency,[4],inactive
same,Potency,[5],inactive
CCC[N+](CCC)(CCC)CCC,Potency,[1],inactive
same,Potency,[3],inactive
same,Potency,[5],inactive
COP(=O)(OC)OC(Br)C(Cl)(Cl)Br (stereo not drawn),Potency,[2],7.98 µM (active) and 17.8 µM (active)
same,Potency,[3],25.2 µM (active) and 22.4 µM (active)
same,Potency,[4],35.6 µM (active)
same,Potency,[6],inactive
same,Potency,[5],79.8 µM (active) and inactive
Nc1cc(Cl)cc(C(=O)O)c1Cl,Potency,[1],inactive
same,Potency,[2],inactive
same,Potency,[6],inactive
same,Potency,[5],inactive
Cc1nc(N(C)C)nc(OC(=O)N(C)C)c1C,Potency,[1],63.3 µM (active)
same,Potency,[2],79.6 µM (active)
same,Potency,[4],22.4 µM (active)
same,Potency,[6],inactive
same,Potency,[5],inactive
COC(=O)C1(O)c2ccccc2-c2ccccc21,Potency,[1],inactive
same,Potency,[2],79.6 µM (active)
same,Potency,[4],25.2 µM (active)
COc1ccccc1N1CCNCC1,Potency,[7],inactive
same,Potency,[2],inactive
same,Potency,[3],inactive
same,Potency,[4],inactive
same,Potency,[6],inactive
same,Potency,[5],inactive
C[C@]12C=CC3=C4CCC(=O)C=C4CC[C@H]3[C@@H]1CC[C@@H]2O,Potency,[1],inactive
same,Potency,[3],35.3 µM (active) and 30.1 µM (active)
same,Potency,[4],39.7 µM (active)
same,Potency,[6],inactive
CC(=O)NNc1ccccc1,Potency,[6],inactive
